CHRM1 PAM: potentiates human M1 receptor response to acetylcholine. P11229. CHO-K1 hM1, Fluo-8 calcium fluorescence, ACh EC20; 0% = ACh EC20, 100% = maximal ACh. activation, % at 3 µM. actives 0.088% (n = 360,000). AID 588819; in the data active = activation above about 19%, passing the limit was not always enough
Target sequence (P11229 whole entry, looked up): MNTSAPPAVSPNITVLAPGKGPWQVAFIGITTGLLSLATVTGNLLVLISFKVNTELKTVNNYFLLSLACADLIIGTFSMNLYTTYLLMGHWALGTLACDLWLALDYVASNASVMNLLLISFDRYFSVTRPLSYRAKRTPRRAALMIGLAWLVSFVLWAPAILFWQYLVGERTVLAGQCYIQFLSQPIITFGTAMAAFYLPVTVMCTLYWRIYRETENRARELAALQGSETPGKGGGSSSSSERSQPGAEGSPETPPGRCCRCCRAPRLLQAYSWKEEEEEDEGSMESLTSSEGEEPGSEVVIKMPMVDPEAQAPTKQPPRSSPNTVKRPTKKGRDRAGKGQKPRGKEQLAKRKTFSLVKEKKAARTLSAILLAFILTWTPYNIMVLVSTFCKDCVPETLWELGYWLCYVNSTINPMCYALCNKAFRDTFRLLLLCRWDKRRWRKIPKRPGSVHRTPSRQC
M1 ag: agonists of human M1 muscarinic receptor | P11229 | CHO-K1 hM1, Fluo-8 calcium fluorescence, agonist mode; 0% DMSO, 100% acetylcholine EC100 | activation, % at 3 µM | actives 0.33% (n = 360,000) | AID 588814;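 active = activation above the run's mean compound activation plus 3 SD, cut at about 16% in these data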;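 note: peak over basal fluorescence ratio within a 140 s kinetic read after compound addition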
CHO-K1 Ca ag: M1 agonist counterscreen hit in parental CHO-K1 cells. Fluo-8 calcium fluorescence; scaled to maximal ATP response, vehicle zero. actives 0.48% (n = 360,000). activation, % at 3 µM; in the data active = activation above about 15%;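 note: untransfected CHO-K1 host cells lacking M1 receptor as counterscreen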
CHRM1 antagonist: blocks human M1 muscarinic receptor; actives 1.3% (n = 360,000); inhibition, % at 3 µM; CHO-K1 hM1, Fluo-8 calcium fluorescence, ACh EC80 antagonist; P11229;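 active = percent inhibition above its own plate's cutoff, namely the mean of that plate's compound wells plus 3 SD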;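 note: peak over basal fluorescence ratio during 140 s after agonist addition; 0% = ACh EC80 plus DMSO and 100% = DMSO alone without agonist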
CHO-K1 Ca antag: counter-screen for M1 antagonists: effect in parental CHO-K1 cells; ATP-induced calcium, Fluo-8 fluorescence; inhibition, % at 3 µM; actives 0.6% (n = 360,000); AID 602250;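 active = inhibition above a per-plate cutoff, the plate's mean sample inhibition plus 3 SD, cut at about 24% in these data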;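 note: 0% = DMSO plus EC80 ATP and 100% = DMSO alone without ATP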
M1 PAM parental: counter-screen for M1 PAMs: effect in parental CHO-K1 cells; ATP EC20, Fluo-8 calcium fluorescence; 0% at ATP EC20, 100% at ATP max; actives 0.02% (n = 360,000); activation, % at 3 µM;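 active = activation above the run cutoff, the mean activation of all test compounds plus 3 SD, cut at about 40% in these data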;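 note: peak over basal fluorescence ratio in a 140 s read after ATP addition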
Active calls of the source: *; . = no result given. The list is not random: actives were taken first. Their share in the collection is about 2.4%.

SMILES | CHRM1 PAM | M1 ag | CHO-K1 Ca ag | CHRM1 antagonist | CHO-K1 Ca antag | M1 PAM parental
COc1ccc(OC)c(NC(=O)Nc2ccc(Cl)cc2)c1 | -3.2 | -3.6 | 1.0 | 5.4 | 8.1 | -11.8
OC1CC2CCC(C1)N2CCCN1c2ccccc2Sc2ccc(Cl)cc21 (stereo not given) | -27.2 | 1.5 | 11.1 | 67.4* | 0.5 | 2.8
CCn1nc(C)c(CN2CCC(n3nccc3NC(=O)Cc3ccccc3)CC2)c1C | 0.3 | -3.6 | 0.2 | 3.0 | -4.2 | 2.9
O=C(NCc1ccncc1)c1csc([C@@H]2O[C@H](CO)[C@@H](O)[C@H]2O)n1 | 10.8 | -1.2 | 1.3 | -18.6 | -4.9 | 11.8
N#CC(Sc1ccccn1)c1ccc(Cl)cc1Cl (stereo not given) | -29.1 | -9.8 | 4.0 | 39.2* | 10.4 | 11.1
CC(=O)NCCC(=O)N(C)CC1CCN(CCc2cccc(C(F)(F)F)c2)CC1 | 0.5 | -5.3 | 0.4 | -2.6 | -3.2 | 7.1
CCCc1ccc2oc(C(=O)NCc3nnc(C)o3)c(C)c2c1 | 6.4 | -3.3 | 0.4 | -7.4 | -13.0 | -9.6
CCCOc1cccc(C(=O)N/N=C/c2coc3ccccc3c2=O)c1 | 1.2 | 0.0 | -0.1 | 29.6* | 19.6 | -22.7
C=CCOC(=O)C1=C(C)OC(N)=C(C#N)C1c1ccccc1F (stereo not given) | 4.6 | -5.5 | -0.7 | -4.9 | -9.8 | -7.2
Cc1ccc(-c2nn(-c3ccccc3)cc2C(=O)Nc2ccc(C)c(S(=O)(=O)N3CCOCC3)c2)cc1 | 2.9 | -4.7 | 0.5 | -1.4 | 24.5* | -13.6
COc1ccc(C(=O)C2CCCN(Cc3ccc(C#CCCO)cc3)C2)cc1F (stereo not given) | -32.8 | -13.2 | 1.4 | 57.6* | 3.5 | -11.0
O=S1(=O)CC(O)C(O)CS1 (stereo not given) | . | . | 0.3 | . | -14.2 | -14.1
Cc1c(CCOC(=O)C23CC4CC(CC(C4)C2)C3)sc[n+]1Cc1ccccc1 | -25.7 | -12.5 | 0.9 | 64.3* | 7.4 | 3.6
Cc1c(C)c2ccc(OCC(=O)N[C@@H](Cc3c[nH]c4ccccc34)C(=O)O)cc2oc1=O | 2.4 | -2.2 | -0.3 | -6.9 | 29.3* | -16.4
Cc1cc2occ(CC(=O)N(C)CC(=O)Nc3ccccc3C(F)(F)F)c2cc1C | 2.2 | -4.4 | 4.0 | -1.8 | -5.0 | 10.8
Cc1ccc(-c2nc(Nc3cccc(C)c3)sc2CC(=O)O)cc1 | 4.6 | 0.2 | 1.1 | 0.4 | 26.3* | -10.7
Cc1ccc(C(=O)N(CC(C)C)c2nc3ccccc3s2)o1 | 0.6 | -2.9 | 1.3 | -7.0 | -17.2 | 10.5
COc1ccc(C(=O)Cn2c(N3CCCCC3)nc3c2c(=O)n(C)c(=O)n3C)cc1OC | 6.5 | -3.9 | 18.4* | 4.8 | 1.8 | 15.4
Cc1cc(=O)[nH]c(SCC(=O)N2CCN(C(c3ccccc3)c3ccccc3)CC2)n1 | -21.3 | -4.7 | 0.5 | 52.5* | -8.0 | 3.2
O=C(NC(c1ccccc1)c1cnccn1)C1CCN(CCCOc2ccccc2)CC1 (stereo not given) | -7.5 | -9.3 | 0.0 | 10.7 | 0.4 | -11.6
CCOc1ccc(NC(=O)c2ccc(F)c(S(=O)(=O)N3CCCC3)c2)cc1 | -11.0 | -1.7 | 7.0 | 9.6 | 24.2* | -10.7
O=C(COC(=O)[C@@H]1CCCN1C(=O)c1cccs1)Nc1cccc([N+](=O)[O-])c1 | -7.1 | -1.0 | 0.4 | 11.3 | 8.2 | -18.4
CN(C(=O)COC(=O)/C=C/c1ccc(F)cc1)c1c(N)n(Cc2ccccc2)c(=O)[nH]c1=O | 16.9 | -1.5 | 0.1 | -20.6 | -8.6 | 5.4
COc1ccc(CCNC(=O)c2ccc(F)c(S(=O)(=O)N3CCCCC3)c2)cc1 | -2.2 | -0.1 | 4.3 | -12.9 | -15.1 | 16.4
O=C(NNC(=S)NC(=O)c1ccc(Br)cc1)c1cccc([N+](=O)[O-])c1 | -6.4 | 35.5* | 20.9* | -1.5 | -11.1 | 7.1
SMILES | CHRM1 PAM | M1 ag | CHO-K1 Ca ag | CHRM1 antagonist | CHO-K1 Ca antag | M1 PAM parental
Cc1ccc2c(c1)C(=O)N1[C@H]3c4cc(C)ccc4OC[C@@H]3[C@H](c3ccccc3)[C@]1(C)C(=O)N2 | -24.8 | -5.5 | -0.3 | 47.6* | 14.2 | -13.6
COc1ccc(-c2cc(C(F)(F)F)nc(SCc3cccc(C(=O)O)c3)n2)cc1 | -0.2 | -6.7 | 0.2 | 5.3 | -12.4 | 11.1
O=C(CN1C(=O)S/C(=C\C=C\c2ccccc2)C1=O)Nc1ccccc1C(=O)O | 9.8 | -3.7 | 0.7 | -17.1 | -6.0 | 17.3
COCc1ccc(C(=O)N(C)C2CCCN(Cc3ccccc3F)C2)o1 (stereo not given) | -22.1 | -5.2 | 1.3 | 89.6* | -8.9 | 14.7
O=C(NCc1cccnc1)C(=O)C1C(=O)Nc2ccccc21 (stereo not given) | 15.6 | 0.1 | 0.4 | -11.0 | -4.6 | 5.5
COCc1c(C(=O)OCC(=O)N(C)C2CCS(=O)(=O)C2)oc2ccccc12 (stereo not given) | -19.1 | -8.8 | 0.1 | 35.7* | -6.2 | -1.1
O=C(O)c1ccc(N/N=C/C=C/c2ccc([N+](=O)[O-])o2)cc1 | -13.2 | 27.1* | 11.6 | 35.9* | 14.5 | -0.7
Clc1ccc(OCCCN2CCCCC2)c(Br)c1 | -3.4 | -8.1 | 6.1 | -3.1 | -0.3 | 21.1
CC(=O)c1cc(Cl)ccc1OCC(=O)Nc1cccc(S(=O)(=O)N2CCCC2)c1 | -3.2 | -4.0 | 1.6 | 1.2 | -20.6 | 12.1
Cc1noc(C)c1S(=O)(=O)Nc1ccc(C(=O)N2CCN(c3ccc(Cl)cc3)CC2)cc1 | -13.4 | 5.6 | 10.1 | 18.4* | 21.8 | 7.5
CCCCCn1c(=S)[nH]c2cc(C(=O)N3CCN(C(=O)OCC)CC3)ccc2c1=O | -2.7 | -9.8 | 1.8 | -0.8 | -3.2 | 11.1
Cc1c(OCC(=O)N2CCN(c3ccccc3)CC2)ccc2c3c(c(=O)oc12)CCCC3 | 7.4 | -1.8 | 1.8 | -6.6 | 25.1* | 7.6
CNc1cncc(-c2ccc(OC)cc2OC)n1 | 11.6 | -1.3 | 0.0 | -18.0 | 8.3 | -16.3
CCOC(=O)c1cnc2ccc(OCC)cc2c1N1CCN(c2ccccc2OC)CC1 | -12.2 | -1.3 | 2.8 | 34.2* | -0.7 | 12.1
CCc1ccc(Nc2cc(=O)n(C3CCCCC3)c(=O)[nH]2)cc1 | -3.2 | 19.7* | 19.0* | 11.8 | 3.4 | 3.5
CN(C)c1ncc(CN2CCC(CO)(CCCc3ccccc3)CC2)s1 | 3.5 | 20.4* | 0.2 | -11.1 | -7.6 | -1.8
CC(C)(C)C(=O)Nc1ccc(Sc2ccc([N+](=O)[O-])cc2)cc1 | -23.3 | -6.2 | 11.4 | 35.3* | 20.2 | -7.2
CNc1nc(Oc2ccccc2C(=O)OC)nc(SC)n1 | -5.5 | -5.3 | -0.7 | 13.0 | 29.9* | -7.9
CC1(C)C(=O)Nc2ccccc2N1C(=O)COC(=O)c1ccc(Cl)c(S(=O)(=O)NCc2ccccc2)c1 | -11.9 | 1.1 | 3.0 | 30.1* | 14.9 | 5.4
N#C/C(=C(/O)CN1CCOCC1)c1nc(-c2ccccc2)cs1 | 2.2 | -0.3 | 0.4 | -6.8 | -20.2 | 0.9
O=C(O)c1cccc(S(=O)(=O)Nc2ccccc2C(=O)NCCc2ccccc2)c1 | 17.8 | -0.7 | -0.9 | -9.9 | -1.8 | -2.4
Cc1ccc(OCC(=O)O)c(O)c1 | 3.1 | -1.0 | 0.2 | -1.5 | -5.8 | 15.1

Compound activity: PubChem, The Scripps Research Institute Molecular Screening Center
